# Results reported in PubChem BioAssay (NCI).
# Compounds without any hit were thinned out: in the full panel of roughly 79,000, 15% have a hit. Values without a mark were called inactive. Activity calls are given as the source filed them. No stated cut-off is given here; in the data, active means growth inhibition above about 70%; inactive means the rest.
# How the values were obtained:
# [1] = NCI Yeast Anticancer Drug Screen. Data for the rad52 strain (AID 147);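 further: 0% = growth of vehicle-treated control cultures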; settings: S. cerevisiae rad52 mutant growth inhibition, hits give high values
# Summary of the method: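 DNA repair-defective yeast; compound exposure; growth scored against vehicle controls.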
# [2] = NCI Yeast Anticancer Drug Screen. Data for the wt1 strain (AID 149);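 further: 0% = growth of vehicle-treated wt1 cultures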; settings: S. cerevisiae wt1 strain (SPY 50644) growth inhibition, hits give high values
# Summary of the method: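 wt1 strain grown with compound or vehicle; inhibition taken from the growth difference.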
# [3] = NCI Yeast Anticancer Drug Screen. Data for the rad50EPP+ strain (AID 151);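 further: 0% = growth of vehicle-treated control cultures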; settings: S. cerevisiae rad50 mutant strain, hits give high values
# Summary of the method: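 rad50EPP+ yeast treated with test compounds. Readout: growth vs vehicle control.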
# [4] = NCI Yeast Anticancer Drug Screen. Data for the mgt1 strain (AID 153); settings: S. cerevisiae mgt1 mutant growth inhibition, hits give high values
# Summary of the method: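 Growth inhibition relative to vehicle controls was scored for the mgt1 yeast strain after compound exposure.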
# [5] = NCI Yeast Anticancer Drug Screen. Data for the rad50 strain (AID 155);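 further: 0% = growth of vehicle-only cultures of the same strain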; settings: S. cerevisiae rad50 strain growth inhibition, hits give high values
# Summary of the method: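 DNA repair mutant yeast, compound exposure, growth read-out; inhibition is taken relative to vehicle.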
# [6] = NCI Yeast Anticancer Drug Screen. Data for the mec2-1 strain (AID 157); settings: S. cerevisiae mec2-1 strain, hits give high values
# Summary of the method: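 Growth inhibition is read against vehicle-treated controls after compound exposure of the mec2-1 yeast strain, which is defective in DNA damage repair or cell cycle control.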
# [7] = NCI Yeast Anticancer Drug Screen. Data for the rad14 strain (AID 159);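 further: 0% = growth of vehicle-treated control cultures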; settings: S. cerevisiae rad14 strain growth inhibition, hits give high values
# Summary of the method: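 DNA repair-defective yeast, compound-exposed; % growth inhibition derived by comparison with vehicle-treated controls.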
# [8] = NCI Yeast Anticancer Drug Screen. Data for the sgs1 mgt1 strain (AID 161);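 further: 0% = growth of cultures given vehicle only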; settings: S. cerevisiae sgs1 mgt1 strain, hits give high values
# Summary of the method: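 Compounds are added to genetically altered yeast, and growth is compared with cultures given vehicle alone to give percent inhibition.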
# [9] = NCI Yeast Anticancer Drug Screen. Data for the CLN2oe strain (AID 163);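 further: 0% = growth of vehicle-only control cultures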; settings: S. cerevisiae CLN2oe strain, hits give high values
# Summary of the method: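 Compound-treated yeast; growth vs vehicle ctrl = % inhibition. Genetically altered strain (cell-cycle control).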
# [10] = NCI Yeast Anticancer Drug Screen. Data for the cln2 rad14 strain (AID 165);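 further: 0% = growth equal to vehicle treated cultures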; settings: S. cerevisiae cln2 rad14 strain, hits give high values
# Summary of the method: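 Growth inhibition, relative to vehicle-treated controls, is the read-out. The test organism is a yeast strain with defined genetic alterations, cln2 rad14.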
# [11] = NCI Yeast Anticancer Drug Screen. Data for the bub3 strain (AID 167); settings: S. cerevisiae bub3 mutant strain, hits give high values
# Summary of the method: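 In this screen, a yeast mutant lacking normal mitotic checkpoint function is challenged with compound. Relative growth versus vehicle gives the inhibition value.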
# [12] = NCI Yeast Anticancer Drug Screen. Data for the wt2 strain (AID 169);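 further: 0% = growth of vehicle-treated yeast cultures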; settings: S. cerevisiae wt2 strain growth inhibition, hits give high values
# Summary of the method: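 Compound exposure of yeast; growth compared with vehicle controls; inhibition reported.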
# [13] = NCI Yeast Anticancer Drug Screen. Data for the mlh1 strain (AID 171);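 further: 0% = growth of vehicle-treated control cultures of the same strain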; settings: S. cerevisiae mlh1 strain growth inhibition, hits give high values
# Summary of the method: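 Compounds are applied to a genetically altered yeast strain, and its growth is compared with that of vehicle-treated cultures to give percent inhibition.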
# [14] = NCI Yeast Anticancer Drug Screen. Data for the sgs1 strain (AID 173);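 further: 0% = growth of vehicle-only control cultures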; settings: S. cerevisiae sgs1 mutant, hits give high values
# Summary of the method: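 Compounds applied to genetically altered yeast; growth compared with vehicle-treated cultures to give % inhibition.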
# [15] = NCI Yeast Anticancer Drug Screen. Data for the mlh1 rad18 strain (AID 175); settings: S. cerevisiae mlh1 rad18 strain growth inhibition, hits give high values
# Summary of the method: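 Cells of a genetically altered yeast strain, deficient in DNA damage repair, were treated with compound. Their growth was then compared with that of vehicle-treated cultures to give inhibition.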
# [16] = NCI Yeast Anticancer Drug Screen. Data for the rad18 strain (AID 177); settings: S. cerevisiae rad18 mutant growth inhibition, hits give high values
# Summary of the method: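 Compounds are applied to a repair-deficient yeast strain, and growth is compared with that of vehicle-treated cultures to give percent inhibition.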
# [17] = at 5.0 µM (retest, dose inferred, filed as 0.5)
# [18] = at 50.0 µM (retest, dose inferred, filed as 5.0)
structure (smiles),measurement,setting,value
N#C/C(=C1C=C(Br)/C(=N\O)C=C\1Cl)c1cccc2ccccc12,growth inhibition,[1]; at 1.2 µM,15%
same,growth inhibition,[1]; at 3.7 µM,16%
same,growth inhibition,[1]; at 11.0 µM,94% (active)
same,growth inhibition,[1]; at 33.0 µM,93% (active)
same,growth inhibition,[1]; at 100.0 µM,95% (active)
same,growth inhibition,[2]; at 1.2 µM,-1%
same,growth inhibition,[2]; at 3.7 µM,4%
same,growth inhibition,[2]; at 11.0 µM,84% (active)
same,growth inhibition,[2]; at 33.0 µM,86% (active)
same,growth inhibition,[2]; at 100.0 µM,96% (active)
same,growth inhibition,[3]; at 1.2 µM,18%
same,growth inhibition,[3]; at 3.7 µM,36%
same,growth inhibition,[3]; at 11.0 µM,63%
same,growth inhibition,[3]; at 33.0 µM,55%
same,growth inhibition,[3]; at 100.0 µM,88% (active)
same,growth inhibition,[4]; at 1.2 µM,11%
same,growth inhibition,[4]; at 3.7 µM,4%
same,growth inhibition,[4]; at 11.0 µM,79% (active)
same,growth inhibition,[4]; at 33.0 µM,85% (active)
same,growth inhibition,[4]; at 100.0 µM,97% (active)
same,growth inhibition,[5]; at 1.2 µM,28%
same,growth inhibition,[5]; at 3.7 µM,44%
same,growth inhibition,[5]; [17],99% (active)
same,growth inhibition,[5]; at 11.0 µM,91% (active)
same,growth inhibition,[5]; at 33.0 µM,87% (active)
same,growth inhibition,[5]; [18],98% (active)
same,growth inhibition,[5]; at 50.0 µM,89.2% (active)
same,growth inhibition,[5]; at 100.0 µM,94% (active)
same,growth inhibition,[6]; at 1.2 µM,2%
same,growth inhibition,[6]; at 3.7 µM,18%
same,growth inhibition,[6]; [17],100% (active)
same,growth inhibition,[6]; at 11.0 µM,89% (active)
same,growth inhibition,[6]; at 33.0 µM,91% (active)
same,growth inhibition,[6]; [18],98% (active)
same,growth inhibition,[6]; at 50.0 µM,90.7% (active)
same,growth inhibition,[6]; at 100.0 µM,94% (active)
same,growth inhibition,[7]; at 1.2 µM,-14%
same,growth inhibition,[7]; at 3.7 µM,-10%
same,growth inhibition,[7]; at 11.0 µM,55%
same,growth inhibition,[7]; at 33.0 µM,70% (active)
same,growth inhibition,[7]; at 100.0 µM,96% (active)
same,growth inhibition,[8]; [17],5%
same,growth inhibition,[8]; [18],96% (active)
same,growth inhibition,[9]; at 1.2 µM,-15%
same,growth inhibition,[9]; at 3.7 µM,27%
same,growth inhibition,[9]; at 11.0 µM,63%
same,growth inhibition,[9]; at 33.0 µM,86% (active)
same,growth inhibition,[9]; at 100.0 µM,93% (active)
same,growth inhibition,[10]; [17],25%
same,growth inhibition,[10]; [18],95% (active)
same,growth inhibition,[11]; at 1.2 µM,33%
same,growth inhibition,[11]; at 3.7 µM,49%
same,growth inhibition,[11]; [17],59%
same,growth inhibition,[11]; at 11.0 µM,94% (active)
same,growth inhibition,[11]; at 33.0 µM,93% (active)
same,growth inhibition,[11]; [18],93% (active)
same,growth inhibition,[11]; at 100.0 µM,95% (active)
same,growth inhibition,[12]; at 1.2 µM,0%
same,growth inhibition,[12]; at 3.7 µM,7%
same,growth inhibition,[12]; at 11.0 µM,87% (active)
same,growth inhibition,[12]; at 33.0 µM,90% (active)
same,growth inhibition,[12]; at 100.0 µM,97% (active)
same,growth inhibition,[13]; at 1.2 µM,-37%
same,growth inhibition,[13]; at 3.7 µM,-11%
same,growth inhibition,[13]; at 11.0 µM,58%
same,growth inhibition,[13]; at 33.0 µM,79% (active)
same,growth inhibition,[13]; at 100.0 µM,94% (active)
same,growth inhibition,[14]; at 1.2 µM,15%
same,growth inhibition,[14]; at 3.7 µM,18%
same,growth inhibition,[14]; at 11.0 µM,82% (active)
same,growth inhibition,[14]; at 33.0 µM,92% (active)
same,growth inhibition,[14]; at 100.0 µM,95% (active)
same,growth inhibition,[15]; [17],100% (active)
same,growth inhibition,[15]; [18],98% (active)
same,growth inhibition,[15]; at 50.0 µM,89.3% (active)
same,growth inhibition,[16]; at 1.2 µM,0%
same,growth inhibition,[16]; at 3.7 µM,12%
same,growth inhibition,[16]; at 11.0 µM,91% (active)
same,growth inhibition,[16]; at 33.0 µM,89% (active)
same,growth inhibition,[16]; at 100.0 µM,95% (active)
